# Measured values taken from ChEMBL document CHEMBL1961873, “Compounds: GSK PKIS; Assays: Nanosyn kinase panel” (2012).
# Tests used:
# [1] = target: Sphingosine kinase 1 (Homo sapiens) (UniProt Q9NYA1); conditions: at 1 µM;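 note: mean SPHK1 inhibition value reported from the GSK PKIS kinase panel screen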
# [2] = target: T1, Sphingosine kinase 2 (Homo sapiens) (UniProt Q9NRA0); conditions: at 0.1 µM
# T1 sequence (whole entry): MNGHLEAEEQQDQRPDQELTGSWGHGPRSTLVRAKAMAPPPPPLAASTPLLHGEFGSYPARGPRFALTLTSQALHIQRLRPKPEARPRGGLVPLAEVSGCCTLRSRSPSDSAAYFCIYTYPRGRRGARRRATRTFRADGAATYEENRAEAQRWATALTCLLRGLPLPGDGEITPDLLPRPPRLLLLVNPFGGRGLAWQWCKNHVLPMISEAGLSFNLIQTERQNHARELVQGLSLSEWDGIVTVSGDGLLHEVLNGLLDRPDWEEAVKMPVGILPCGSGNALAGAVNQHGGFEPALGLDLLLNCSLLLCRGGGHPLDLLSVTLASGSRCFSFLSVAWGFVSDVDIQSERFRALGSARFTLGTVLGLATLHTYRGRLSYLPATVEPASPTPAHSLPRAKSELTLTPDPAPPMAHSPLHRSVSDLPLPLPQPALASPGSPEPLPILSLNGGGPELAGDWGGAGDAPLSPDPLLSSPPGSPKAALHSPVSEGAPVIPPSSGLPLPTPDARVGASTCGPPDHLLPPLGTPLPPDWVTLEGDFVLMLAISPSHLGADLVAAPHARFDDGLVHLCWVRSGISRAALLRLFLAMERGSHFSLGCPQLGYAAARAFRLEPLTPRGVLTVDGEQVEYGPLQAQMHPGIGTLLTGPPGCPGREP
# [3] = target: T1, Sphingosine kinase 2 (Homo sapiens); conditions: at 1 µM
# [4] = target: Casein kinase II subunit alpha (Homo sapiens) (UniProt P68400); conditions: at 0.1 µM
# [5] = target: Casein kinase II subunit alpha (Homo sapiens) (UniProt P68400); conditions: at 1 µM
# [6] = target: T2, Inhibitor of nuclear factor kappa-B kinase subunit alpha (Homo sapiens) (UniProt O15111); conditions: at 0.1 µM
# T2 sequence (whole entry): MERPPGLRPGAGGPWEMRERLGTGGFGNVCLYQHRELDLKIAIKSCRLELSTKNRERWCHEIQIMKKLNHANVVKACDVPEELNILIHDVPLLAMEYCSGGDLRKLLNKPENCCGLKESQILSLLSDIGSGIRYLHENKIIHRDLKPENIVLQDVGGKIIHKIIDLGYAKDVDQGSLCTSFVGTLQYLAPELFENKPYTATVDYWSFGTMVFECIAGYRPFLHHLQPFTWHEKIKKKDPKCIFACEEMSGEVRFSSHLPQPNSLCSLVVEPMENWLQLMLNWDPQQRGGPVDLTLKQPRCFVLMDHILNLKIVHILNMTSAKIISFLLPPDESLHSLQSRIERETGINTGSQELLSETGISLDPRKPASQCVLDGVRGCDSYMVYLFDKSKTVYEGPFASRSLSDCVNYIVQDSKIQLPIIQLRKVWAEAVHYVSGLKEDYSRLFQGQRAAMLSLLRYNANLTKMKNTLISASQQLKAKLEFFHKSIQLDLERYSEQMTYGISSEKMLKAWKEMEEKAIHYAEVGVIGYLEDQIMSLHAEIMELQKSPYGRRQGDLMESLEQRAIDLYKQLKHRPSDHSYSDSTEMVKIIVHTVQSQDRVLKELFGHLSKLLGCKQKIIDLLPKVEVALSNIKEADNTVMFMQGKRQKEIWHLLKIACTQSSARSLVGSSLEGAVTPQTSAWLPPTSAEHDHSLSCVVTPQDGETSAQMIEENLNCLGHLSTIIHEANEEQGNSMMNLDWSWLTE
# [7] = target: T2, Inhibitor of nuclear factor kappa-B kinase subunit alpha (Homo sapiens); conditions: at 1 µM
# [8] = target: T3, Inhibitor of nuclear factor kappa-B kinase subunit beta (Homo sapiens) (UniProt O14920); conditions: at 0.1 µM
# T3 sequence (whole entry): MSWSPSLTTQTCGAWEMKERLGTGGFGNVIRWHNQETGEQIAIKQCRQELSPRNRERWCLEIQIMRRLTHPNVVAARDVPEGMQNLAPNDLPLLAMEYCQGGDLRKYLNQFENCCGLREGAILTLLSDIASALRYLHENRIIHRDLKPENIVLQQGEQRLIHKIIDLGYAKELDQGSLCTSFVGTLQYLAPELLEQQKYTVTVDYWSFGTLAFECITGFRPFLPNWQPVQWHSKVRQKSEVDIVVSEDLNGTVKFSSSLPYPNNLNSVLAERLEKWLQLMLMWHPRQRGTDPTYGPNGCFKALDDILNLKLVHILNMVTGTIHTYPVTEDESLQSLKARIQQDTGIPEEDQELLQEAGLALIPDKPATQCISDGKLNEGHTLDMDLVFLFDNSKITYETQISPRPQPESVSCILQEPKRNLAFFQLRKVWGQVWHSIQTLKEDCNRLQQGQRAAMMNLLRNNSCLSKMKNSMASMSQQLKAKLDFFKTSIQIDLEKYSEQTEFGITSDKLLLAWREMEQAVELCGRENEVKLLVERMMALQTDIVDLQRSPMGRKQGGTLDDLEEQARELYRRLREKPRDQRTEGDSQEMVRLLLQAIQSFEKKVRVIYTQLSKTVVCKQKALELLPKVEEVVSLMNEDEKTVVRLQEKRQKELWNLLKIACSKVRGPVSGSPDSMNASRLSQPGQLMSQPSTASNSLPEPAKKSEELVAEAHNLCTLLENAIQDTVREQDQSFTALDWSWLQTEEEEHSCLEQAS
# [9] = target: T3, Inhibitor of nuclear factor kappa-B kinase subunit beta (Homo sapiens); conditions: at 1 µM
# [10] = target: T4, Inhibitor of nuclear factor kappa-B kinase subunit epsilon (Homo sapiens) (UniProt Q14164); conditions: at 0.1 µM
# T4 sequence (whole entry): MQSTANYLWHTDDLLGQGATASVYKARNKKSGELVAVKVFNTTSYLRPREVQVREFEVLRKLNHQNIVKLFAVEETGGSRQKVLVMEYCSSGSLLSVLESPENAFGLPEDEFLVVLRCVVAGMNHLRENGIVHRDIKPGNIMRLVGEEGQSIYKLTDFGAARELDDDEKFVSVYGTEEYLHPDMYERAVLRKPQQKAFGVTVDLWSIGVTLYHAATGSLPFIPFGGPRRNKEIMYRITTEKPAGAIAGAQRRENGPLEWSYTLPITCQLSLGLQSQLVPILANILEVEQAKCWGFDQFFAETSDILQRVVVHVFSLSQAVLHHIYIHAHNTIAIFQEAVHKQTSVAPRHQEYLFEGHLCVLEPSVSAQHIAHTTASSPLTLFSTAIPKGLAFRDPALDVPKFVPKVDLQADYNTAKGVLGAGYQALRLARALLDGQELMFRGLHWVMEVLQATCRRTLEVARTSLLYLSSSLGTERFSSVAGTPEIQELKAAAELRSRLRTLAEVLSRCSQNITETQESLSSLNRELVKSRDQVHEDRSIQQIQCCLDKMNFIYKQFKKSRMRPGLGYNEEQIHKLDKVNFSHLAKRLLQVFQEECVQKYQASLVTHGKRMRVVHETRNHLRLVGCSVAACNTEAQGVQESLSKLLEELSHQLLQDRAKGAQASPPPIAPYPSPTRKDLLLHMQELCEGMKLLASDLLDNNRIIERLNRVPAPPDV
# [11] = target: T4, Inhibitor of nuclear factor kappa-B kinase subunit epsilon (Homo sapiens); conditions: at 1 µM
# [12] = target: T5, Serine/threonine-protein kinase Nek1 (Homo sapiens) (UniProt Q96PY6); conditions: at 0.1 µM
# T5 sequence (whole entry): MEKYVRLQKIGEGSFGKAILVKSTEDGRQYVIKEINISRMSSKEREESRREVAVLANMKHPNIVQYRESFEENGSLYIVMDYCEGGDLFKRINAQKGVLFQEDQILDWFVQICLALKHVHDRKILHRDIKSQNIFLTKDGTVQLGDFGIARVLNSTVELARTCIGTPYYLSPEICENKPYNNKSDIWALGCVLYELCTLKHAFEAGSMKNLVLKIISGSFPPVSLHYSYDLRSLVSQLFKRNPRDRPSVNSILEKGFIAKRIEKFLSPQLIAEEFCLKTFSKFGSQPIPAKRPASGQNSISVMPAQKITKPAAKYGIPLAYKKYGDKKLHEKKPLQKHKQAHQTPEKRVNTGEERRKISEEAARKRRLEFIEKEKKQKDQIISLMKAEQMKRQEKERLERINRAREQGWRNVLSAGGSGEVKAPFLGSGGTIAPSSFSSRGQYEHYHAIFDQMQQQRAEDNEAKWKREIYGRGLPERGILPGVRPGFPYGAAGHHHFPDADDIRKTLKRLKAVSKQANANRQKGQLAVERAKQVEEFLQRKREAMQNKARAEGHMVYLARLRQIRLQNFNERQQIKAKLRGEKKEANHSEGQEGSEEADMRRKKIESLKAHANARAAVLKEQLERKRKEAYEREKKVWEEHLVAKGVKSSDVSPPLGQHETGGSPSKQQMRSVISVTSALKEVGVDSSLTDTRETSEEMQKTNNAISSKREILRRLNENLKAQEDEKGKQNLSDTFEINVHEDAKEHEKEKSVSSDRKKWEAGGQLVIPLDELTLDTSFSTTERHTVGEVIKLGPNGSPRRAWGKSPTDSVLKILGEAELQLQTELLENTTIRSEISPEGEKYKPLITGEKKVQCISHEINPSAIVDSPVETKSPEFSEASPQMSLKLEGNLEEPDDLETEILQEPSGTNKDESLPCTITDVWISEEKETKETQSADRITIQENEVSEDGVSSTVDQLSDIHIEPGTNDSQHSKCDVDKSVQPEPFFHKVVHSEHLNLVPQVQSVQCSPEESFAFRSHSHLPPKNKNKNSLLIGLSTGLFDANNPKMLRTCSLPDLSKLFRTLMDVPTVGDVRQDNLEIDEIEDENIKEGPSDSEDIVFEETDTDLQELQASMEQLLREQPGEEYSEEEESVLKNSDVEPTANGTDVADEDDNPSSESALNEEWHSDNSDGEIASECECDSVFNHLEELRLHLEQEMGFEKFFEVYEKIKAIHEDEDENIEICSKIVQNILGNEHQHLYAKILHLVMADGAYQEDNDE
# [13] = target: T5, Serine/threonine-protein kinase Nek1 (Homo sapiens); conditions: at 1 µM
# [14] = target: T6, Serine/threonine-protein kinase Nek2 (Homo sapiens) (UniProt P51955); conditions: at 0.1 µM
# T6 sequence (whole entry): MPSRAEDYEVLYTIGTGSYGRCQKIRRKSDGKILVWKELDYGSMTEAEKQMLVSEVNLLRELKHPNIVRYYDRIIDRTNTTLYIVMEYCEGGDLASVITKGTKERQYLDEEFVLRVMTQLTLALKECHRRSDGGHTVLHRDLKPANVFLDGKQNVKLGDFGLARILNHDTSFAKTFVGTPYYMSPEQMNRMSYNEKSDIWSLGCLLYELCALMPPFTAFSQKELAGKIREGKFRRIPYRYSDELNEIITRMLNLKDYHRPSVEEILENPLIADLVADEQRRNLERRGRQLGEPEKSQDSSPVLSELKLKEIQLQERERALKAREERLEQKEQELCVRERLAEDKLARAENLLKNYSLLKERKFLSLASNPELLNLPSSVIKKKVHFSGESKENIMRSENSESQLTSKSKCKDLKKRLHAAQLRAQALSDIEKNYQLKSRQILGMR
# [15] = target: T6, Serine/threonine-protein kinase Nek2 (Homo sapiens); conditions: at 1 µM
# [16] = target: Serine/threonine-protein kinase Nek6 (Homo sapiens) (UniProt Q9HC98); conditions: at 0.1 µM
# [17] = target: Serine/threonine-protein kinase Nek6 (Homo sapiens) (UniProt Q9HC98); conditions: at 1 µM
# [18] = target: Serine/threonine-protein kinase Nek7 (Homo sapiens) (UniProt Q8TDX7); conditions: at 0.1 µM
# [19] = target: Serine/threonine-protein kinase Nek7 (Homo sapiens) (UniProt Q8TDX7); conditions: at 1 µM
# [20] = target: T7, Serine/threonine-protein kinase Nek9 (Homo sapiens) (UniProt Q8TD19); conditions: at 0.1 µM;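 note: reported value is the mean percent inhibition of NEK9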
# T7 sequence (whole entry): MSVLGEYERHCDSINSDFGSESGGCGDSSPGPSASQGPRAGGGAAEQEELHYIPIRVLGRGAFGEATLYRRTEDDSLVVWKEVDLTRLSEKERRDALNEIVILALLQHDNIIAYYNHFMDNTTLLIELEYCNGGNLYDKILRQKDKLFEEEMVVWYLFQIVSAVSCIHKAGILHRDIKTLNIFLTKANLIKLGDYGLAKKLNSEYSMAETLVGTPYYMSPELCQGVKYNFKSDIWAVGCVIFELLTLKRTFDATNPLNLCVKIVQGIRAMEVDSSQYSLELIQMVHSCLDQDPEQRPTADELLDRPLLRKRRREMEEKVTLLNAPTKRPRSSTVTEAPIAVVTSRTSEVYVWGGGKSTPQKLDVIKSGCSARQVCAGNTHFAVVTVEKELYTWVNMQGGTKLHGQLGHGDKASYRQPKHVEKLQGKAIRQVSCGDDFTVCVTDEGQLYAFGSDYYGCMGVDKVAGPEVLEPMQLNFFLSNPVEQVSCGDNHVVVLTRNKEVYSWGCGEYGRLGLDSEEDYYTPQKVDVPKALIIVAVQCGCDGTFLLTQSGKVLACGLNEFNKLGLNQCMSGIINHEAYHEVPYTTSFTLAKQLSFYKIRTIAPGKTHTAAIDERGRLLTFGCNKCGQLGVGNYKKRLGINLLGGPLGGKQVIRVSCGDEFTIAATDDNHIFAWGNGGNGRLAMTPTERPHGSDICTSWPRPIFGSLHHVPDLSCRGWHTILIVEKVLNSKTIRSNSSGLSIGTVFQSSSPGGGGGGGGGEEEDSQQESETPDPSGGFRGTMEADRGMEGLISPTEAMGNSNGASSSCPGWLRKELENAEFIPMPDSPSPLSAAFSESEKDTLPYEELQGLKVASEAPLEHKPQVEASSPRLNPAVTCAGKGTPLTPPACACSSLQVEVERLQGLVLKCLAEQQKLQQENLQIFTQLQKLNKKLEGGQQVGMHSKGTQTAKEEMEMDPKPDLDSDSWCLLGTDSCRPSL
# Serine/threonine-protein kinase Nek7 (Homo sapiens), sequence (Q8TDX7 whole entry, looked up): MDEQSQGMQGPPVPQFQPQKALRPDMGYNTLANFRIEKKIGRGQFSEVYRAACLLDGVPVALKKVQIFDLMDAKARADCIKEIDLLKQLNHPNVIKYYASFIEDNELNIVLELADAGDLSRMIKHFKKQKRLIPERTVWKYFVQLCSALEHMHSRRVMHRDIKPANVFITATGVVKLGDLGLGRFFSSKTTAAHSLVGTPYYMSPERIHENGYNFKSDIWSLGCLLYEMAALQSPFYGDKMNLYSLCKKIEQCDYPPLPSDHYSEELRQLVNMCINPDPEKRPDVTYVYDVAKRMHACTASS
# Casein kinase II subunit alpha (Homo sapiens), sequence (P68400 whole entry, looked up): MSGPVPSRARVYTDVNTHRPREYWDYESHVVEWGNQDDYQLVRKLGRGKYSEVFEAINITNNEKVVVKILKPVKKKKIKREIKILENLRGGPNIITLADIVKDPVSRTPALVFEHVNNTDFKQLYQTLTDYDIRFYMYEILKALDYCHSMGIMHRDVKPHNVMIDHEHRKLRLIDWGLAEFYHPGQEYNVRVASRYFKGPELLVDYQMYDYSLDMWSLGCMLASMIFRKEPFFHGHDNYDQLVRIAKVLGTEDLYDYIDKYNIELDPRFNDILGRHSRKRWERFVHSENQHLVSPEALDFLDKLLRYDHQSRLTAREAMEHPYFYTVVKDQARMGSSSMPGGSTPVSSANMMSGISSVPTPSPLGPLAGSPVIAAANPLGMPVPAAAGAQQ
# Serine/threonine-protein kinase Nek6 (Homo sapiens), sequence (Q9HC98 whole entry): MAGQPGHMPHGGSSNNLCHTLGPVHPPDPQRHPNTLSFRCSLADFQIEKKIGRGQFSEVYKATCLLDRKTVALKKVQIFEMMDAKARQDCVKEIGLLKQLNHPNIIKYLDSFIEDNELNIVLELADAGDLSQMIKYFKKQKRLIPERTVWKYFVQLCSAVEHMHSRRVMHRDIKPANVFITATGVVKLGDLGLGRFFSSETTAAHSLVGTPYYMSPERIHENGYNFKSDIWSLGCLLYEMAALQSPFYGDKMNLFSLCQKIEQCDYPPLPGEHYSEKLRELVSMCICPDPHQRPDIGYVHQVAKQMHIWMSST
# Sphingosine kinase 1 (Homo sapiens), sequence (Q9NYA1 whole entry): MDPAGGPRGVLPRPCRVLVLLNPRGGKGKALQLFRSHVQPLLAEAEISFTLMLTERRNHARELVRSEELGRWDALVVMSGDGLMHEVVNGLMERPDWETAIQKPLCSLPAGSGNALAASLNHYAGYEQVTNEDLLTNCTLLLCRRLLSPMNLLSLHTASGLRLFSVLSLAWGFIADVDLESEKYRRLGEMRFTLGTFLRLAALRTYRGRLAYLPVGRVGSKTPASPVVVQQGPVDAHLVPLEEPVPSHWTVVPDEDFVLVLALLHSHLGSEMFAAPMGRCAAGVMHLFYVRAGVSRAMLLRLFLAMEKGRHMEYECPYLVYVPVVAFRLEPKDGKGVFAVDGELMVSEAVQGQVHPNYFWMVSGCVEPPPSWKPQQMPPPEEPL
compound,measurement,setting,value
COc1cc(Nc2nccc(-c3cnn4ncccc34)n2)cc(OC)c1,inhibition,[1],0.57%
same,inhibition,[2],0%
same,inhibition,[3],0.21%
same,inhibition,[4],8.84%
same,inhibition,[5],42.7%
same,inhibition,[6],17.4%
same,inhibition,[7],71.4%
same,inhibition,[8],5.71%
same,inhibition,[9],24.5%
same,inhibition,[10],5.75%
same,inhibition,[11],28.2%
same,inhibition,[12],2.05%
same,inhibition,[13],19.3%
same,inhibition,[14],2.03%
same,inhibition,[15],12%
same,inhibition,[16],-0.86%
same,inhibition,[17],2.06%
same,inhibition,[18],2.07%
same,inhibition,[19],3.54%
same,inhibition,[20],17.3%
